# Experimental data from PubChem BioAssay (NCATS).
# Results filed as inconclusive are left out. A call without a number means that no potency is given here. Calls of active or inactive are those of the source. Calls come from the whole dose curve; as a rule, active = well fitted curve in the direction sought with a large enough effect; inconclusive = small, poorly fitted or top-dose-only effect, or another doubt; inactive = no such curve, though single readings can be large; an effect the other way counts as inactive or inconclusive.
# Legend:
# [1] = biological target: Cytochrome P450 3A4 (Homo sapiens) (UniProt P08684); experiment: qHTS Assay for Inhibitors and Substrates of Cytochrome P450 3A4 (AID 884); note: nearly all actives have a fitted effect of over 50% in size; note: potency is the fitted concentration of half-maximal effect
# Cytochrome P450 3A4 (Homo sapiens), sequence (P08684 whole entry, looked up): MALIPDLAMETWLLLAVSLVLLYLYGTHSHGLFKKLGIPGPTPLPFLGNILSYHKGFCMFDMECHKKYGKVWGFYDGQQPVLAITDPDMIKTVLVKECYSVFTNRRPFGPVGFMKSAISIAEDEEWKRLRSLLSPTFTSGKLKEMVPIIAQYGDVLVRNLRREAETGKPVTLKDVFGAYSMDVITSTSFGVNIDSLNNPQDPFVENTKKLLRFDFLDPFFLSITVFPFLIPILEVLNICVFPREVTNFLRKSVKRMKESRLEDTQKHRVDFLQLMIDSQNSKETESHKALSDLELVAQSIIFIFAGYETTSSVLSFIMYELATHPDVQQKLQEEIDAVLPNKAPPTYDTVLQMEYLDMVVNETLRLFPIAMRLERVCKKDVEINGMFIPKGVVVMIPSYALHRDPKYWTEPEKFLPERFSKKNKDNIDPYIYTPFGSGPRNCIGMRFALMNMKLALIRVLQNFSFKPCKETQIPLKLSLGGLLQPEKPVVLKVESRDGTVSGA
# How it was run: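 Luminescent readout of luciferin produced by CYP3A4 (20 nM) dealkylation of Luciferin-PPXE, 25 uM (its KM). NADPH-driven reaction ran 60 min at RT after 10 min compound preincubation; data scaled to 57 uM ketoconazole as 100% inhibition.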
# [2] = biological target: DNA dC->dU-editing enzyme APOBEC-3G (Homo sapiens) (UniProt Q9HC16); experiment: qHTS for inhibitors of Vif-A3G interactions: Validation (AID 588379)
# DNA dC->dU-editing enzyme APOBEC-3G (Homo sapiens), sequence (Q9HC16 whole entry, looked up): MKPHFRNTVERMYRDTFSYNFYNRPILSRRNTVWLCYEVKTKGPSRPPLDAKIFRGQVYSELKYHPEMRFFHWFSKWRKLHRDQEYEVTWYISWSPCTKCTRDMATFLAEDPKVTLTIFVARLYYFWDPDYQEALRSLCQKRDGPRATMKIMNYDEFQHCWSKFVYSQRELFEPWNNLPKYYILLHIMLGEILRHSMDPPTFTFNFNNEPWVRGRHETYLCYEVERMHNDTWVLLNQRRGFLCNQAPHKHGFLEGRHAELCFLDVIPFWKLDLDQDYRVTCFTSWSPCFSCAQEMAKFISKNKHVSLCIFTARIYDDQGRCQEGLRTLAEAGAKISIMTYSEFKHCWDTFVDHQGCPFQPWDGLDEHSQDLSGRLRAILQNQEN
# How it was run: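 Yellow fluorescence (Ex 488, Em 500-530) of Vif-coexpressing HeLa A3G-eYFP cells, scanned by Acumen cytometer, reports blocked A3G degradation. Cells plated at 700/well overnight at 37 deg C before compound addition, then a further overnight compound incubation at 37 deg C.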
# [3] = biological target: Cytochrome P450 3A4 (Homo sapiens) (UniProt P08684); experiment: qHTS Assay for Activators of Cytochrome P450 3A4 (AID 885); note: nearly all actives have a fitted effect of over 65% in size
# How it was run: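 CYP3A4 activity: Luciferin-PPXE O-dealkylation, 25uM substrate, 200mM KPO4, RT throughout. Read-out is luciferase luminescence; higher values reflect activation.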
Structure (SMILES),Potency [1],Potency [2],Potency [3]
O=c1c(O)c(-c2ccc(O)c(O)c2)oc2c(OC[C@@H]3O[C@@H](O)[C@@H](O)[C@H](O)[C@H]3O)c(O)cc(O)c12,inactive,inactive,–
OC1CCC2Cc3ccccc3N=C12 (configuration not stated),inactive,inactive,–
COc1ccc(C(=O)C2C3C4COC(O4)C(=O)C3C3C=Cc4ccccc4N32)c(OC)c1 (configuration not stated),31.6 µM (active),inactive,inactive
CC(C)c1ccc2c(c1)CC[C@@H]1[C@@](C)(CN)CCC[C@]21C,–,inactive,–
CNC(=O)Oc1ccc2c(c1)C1(C)CCN(C)C1N2C (configuration not stated),inactive,inactive,–
COc1cc(OC)c2c(c1)OC(c1ccccc1)CC2=O (configuration not stated),12.6 µM (active),inactive,–
CC(C)=CCC/C(C)=C\COc1c2ccoc2cc2oc(=O)ccc12,0.794 µM (active),inactive,inactive
O=c1cc(-c2ccccc2)oc2cc(O[C@@H]3O[C@H](CO)[C@@H](O)[C@H](O)[C@H]3O)c(O)c(O)c12,inactive,inactive,–
CC(=O)OC1CCC2(C)C(CCC3(C)C2C(=O)C=C2C4CC(C)(C(=O)OCCN5CCCCC5)CCC4(C)CCC23C)C1(C)C (configuration not stated),inactive,inactive,–
O=C(/C=C/c1ccc(OCc2ccccc2)cc1)c1cccs1,inactive,inactive,–
CC(=O)Oc1ccc(/C=C/C(=O)CC2OC(Oc3cc(OC(C)=O)c4c(c3)O[C@@H](c3ccc(OC(C)=O)cc3)CC4=O)C(OC(C)=O)C(OC(C)=O)C2OC(C)=O)cc1 (some centres not stated),inactive,inactive,–
CC1CC2(C)Oc3ccccc3C3OCC1(COC(=O)Nc1ccccc1)C(C)C32 (configuration not stated),10 µM (active),inactive,inactive
Cc1ccc(CC(Cc2nc3ccccc3[nH]2)c2nc3ccccc3[nH]2)cc1 (configuration not stated),1.26 µM (active),inactive,inactive
CC(C)=CCC/C(C)=C/COc1c2occc2cc2ccc(=O)oc12,1.26 µM (active),inactive,inactive
CCOc1ccc(/C=C/C(=O)c2cccs2)cc1,inactive,inactive,–
CC(=O)OC1CCC2(C)C3CCC4(C)C(CC5CCCCC54C(C)=O)C3CC(=O)[C@@]2(O)C1 (some centres not stated),10 µM (active),inactive,inactive
C=C(CO)C1Cc2c(ccc3c(=O)c4c(oc23)COc2cc(OC)c(OC)cc2-4)O1 (configuration not stated),inactive,inactive,–
COc1ccc2c(c1OC)C(Cc1ccccc1)N1CCc3cc4c(cc3C1C2)OCO4 (configuration not stated),1 µM (active),inactive,inactive
